The list is not random: actives were taken first. Their share in the collection is about 2.9%.
mIDH1 inhibitor: blocks human mutant IDH1 R132H enzyme; O75874; IDH1-R132H enzyme, NADPH consumption, diaphorase/resazurin fluorescence; Potency, µM (titrated, usually from 76.6 µM), hits mostly inhibitors; 390,000 tested, 0.093% active; AID 602179; further: nearly all actives have a fitted effect of over 65% in size
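IDH1-R132H (0.5 ug/mL dispensed) in pH 7.5 Tris buffer was preincubated 30 min with compound, then given a substrate mix of 0.016 mM NADPH and 2 mM alpha-KG for 80 min at room temperature; remaining NADPH was read by diaphorase/resazurin fluorescence.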
DRD3 antagonist: blocks the human D3 dopamine receptor | P35462 | D3R cells, DiscoveRx beta-arrestin luminescence, antagonist mode; hits give low values | max response, negative = inhibition, % | 360,000 tested, 2.5% active | AID 652054; in the data active means max response below about -50%; inconclusive means no clear call, values can overlap the other calls
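Cells expressing the human receptor were seeded at 1500 cells/well, incubated overnight at 37 degrees C in 5% CO2, then exposed to library compounds with dopamine controls for 90 minutes at 37 degrees C before luminescent detection.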
Integrin act MD: activators of alpha7 integrin expression for muscular dystrophy; 350,000 tested, 0.064% active; Potency, µM (series often up to 38.3 µM), actives largely listed as activators; alpha7betagal myoblasts, beta-gal FDG fluorescence, 48 h; further: nearly all actives have a fitted effect of over 60% in size
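Alpha7betagal+/- myoblasts (passage 13) were plated 16-24 hr, then exposed to compounds (1:260 dilution of DMSO stock) for 48 hours at 37C. After MPER lysis, β-galactosidase reporter activity was read as FDG fluorescence (ex 480/em 540) after 30 minutes.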
DRD3 agonist: agonists of human D3 dopamine receptor | P35462 | D3R DiscoveRx beta-arrestin cells, luminescence, 90 min | max activation, % | 410,000 tested, 0.58% active; in the data active means max activation above about 30%
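Agonist-mode cell screen: cells plated at 1500/well and incubated overnight at 37 °C, then exposed to library compounds for 90 min at 37 °C. Detection reagent was added for 30–60 min at room temperature, and luminescence was read.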
B2AR arrestin: agonists driving beta-arrestin recruitment to human beta2-adrenergic receptor; beta-arrestin recruitment to beta2AR, cell-based reporter; Potency, µM (top dose mostly 46.1 µM), actives largely listed as activators; AID 492947; 330,000 tested, 0.02% active; further: nearly all actives have a fitted effect of over 65% in size
Target sequence (P07550 whole entry, looked up): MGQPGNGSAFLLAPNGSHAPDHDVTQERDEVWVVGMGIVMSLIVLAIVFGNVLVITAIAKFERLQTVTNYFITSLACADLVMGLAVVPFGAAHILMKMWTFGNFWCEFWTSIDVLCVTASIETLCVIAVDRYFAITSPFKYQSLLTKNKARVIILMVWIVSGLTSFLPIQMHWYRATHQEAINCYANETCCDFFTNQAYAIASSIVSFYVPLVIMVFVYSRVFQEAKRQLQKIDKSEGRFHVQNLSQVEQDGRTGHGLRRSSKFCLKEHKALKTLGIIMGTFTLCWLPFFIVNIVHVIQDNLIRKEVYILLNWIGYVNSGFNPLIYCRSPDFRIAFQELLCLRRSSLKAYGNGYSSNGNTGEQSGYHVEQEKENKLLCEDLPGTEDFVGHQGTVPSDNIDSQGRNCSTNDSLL
Hits are given with their value; n = inactive; u = inconclusive; x = no result given. Unless noted, the call rests on the fitted dose curve; in most records, active means well fitted curve in the direction sought with a large enough effect; inconclusive means small, poorly fitted or top-dose-only effect, or another doubt; inactive means no such curve, though single readings can be large; an effect the other way counts as inactive or inconclusive.

SMILES	mIDH1 inhibitor	DRD3 antagonist	Integrin act MD	DRD3 agonist	B2AR arrestin
O=[N+]([O-])c1ccccc1C=NNC(=S)NN=Cc1ccccc1[N+](=O)[O-]	n	-58	n	n	x
CCOc1ccc(NC(=O)c2ccc(NC(=O)c3cn4c5c(c(N6CCN(C)CC6)c(F)cc5c3=O)OCC4C)cc2)cc1 (configuration not stated)	n	n	n	n	n
CCOC(=O)c1nn(C)c(C)c1Cl	n	-71	n	n	n
CC1(C)CC(=O)C(C=Nc2ccc(N)cc2)=C(O)C1	n	n	n	n	n
O=C(CCNC(=O)Cn1cnc2ccccc2c1=O)NCC1COc2ccccc2O1 (configuration not stated)	n	-58	n	n	n
CC(NC(=O)COC(=O)c1cc(NS(=O)(=O)c2ccc(Cl)c([N+](=O)[O-])c2)ccc1O)C1CC2CCC1C2 (configuration not stated)	n	-61	n	n	n
Cc1cccc(-c2nc(CN3CCN(Cc4cccc(F)c4)CC3)c(C)o2)c1	n	n	n	n	n
Clc1ccc(SCCOCCN2CCc3ccccc3C2)cc1	n	-88.0	n	n	n
CCOC(=O)c1c(C)[nH]c(CCC(=O)NCc2cc(Br)ccc2OC)c1C	n	x	x	n	x
CCc1ccc(NC(=O)NCCN2CCc3ccccc3C2)cc1	n	-69	n	n	n
Cc1c(Cl)cccc1Nc1nc(N)nc(CN2CCc3ccccc3C2)n1	n	-64.0	n	n	n
COCCNC(=O)c1c(CS(=O)(=O)c2ccccc2)noc1C(=O)NCc1ccccc1	n	n	n	36	n
Cn1nc(-c2ccccn2)nc2c(=O)n(C)c(=O)nc1-2	n	-69	n	n	n
CCOc1ccc(C(=O)C(CCC(CN(C)C)C(=O)c2ccc(OCC)cc2)CN(C)C)cc1 (configuration not stated)	n	-84.9	n	n	n
Cn1c(C(=O)NCCN2CCOCC2)cc2sccc21	n	-63	n	n	n
O=C(C(Cc1ccccc1)n1cccc1)N1CCN(c2cccc(Cl)c2)CC1 (configuration not stated)	n	n	n	n	n
CO[C@H]1C=CO[C@@]2(C)Oc3c(C)c(O)c4c(O)c(c(/C=N/N5CCN(C6CCCC6)CC5)c(O)c4c3C2=O)NC(=O)/C(C)=C\C=C[C@H](C)[C@H](O)[C@@H](C)[C@@H](O)[C@@H](C)[C@H](OC(C)=O)[C@@H]1C	x	x	x	n	x
CCOc1ccc(S(=O)(=O)N(CC(=O)NC2CCCC2)c2ccc(F)cc2)cc1	n	-52.0	n	n	x
COc1ccc(OCC(=O)N2CCN(C(=O)c3ccco3)CC2)cc1	n	-54	n	n	n
Cc1ccnc(N2C3CCC2CC(O)(c2ccccc2)C3)n1 (configuration not stated)	n	n	n	n	n
Cc1ccc2c(=O)[nH]c(Cc3ccccc3C(=O)O)nc2c1	n	n	n	40	n
COc1cc(C(=O)NCC(c2cccs2)N(C)C)cc(Cl)c1OC(C)C (configuration not stated)	n	-76	n	n	n
O=C(NCc1ccc2c(c1)OCO2)c1nc(S(=O)(=O)Cc2ccccc2F)ncc1Cl	n	-92	n	n	n
O=[N+]([O-])c1ccc2nc(NN=Cc3ccc(O)cc3)sc2c1	n	-52	n	n	x
O=C(CSc1ccc2nc(-c3ccccc3)cn2n1)Nc1ccccc1	n	x	x	n	x
SMILES	mIDH1 inhibitor	DRD3 antagonist	Integrin act MD	DRD3 agonist	B2AR arrestin
Cc1ccc(S(=O)(=O)N[C@H](C(=O)OCC(=O)NC(=O)c2cccn2C)C(C)C)cc1	n	n	n	35	x
Cc1ccc(-c2nc3cccnc3o2)cc1NC(=O)COc1ccc(C(C)(C)C)cc1	n	n	n	79	n
CCn1c(C)c(C)c2cc(C(=O)NCCN3CCCCCC3)ccc21	n	-80.9	n	n	n
Cc1cccc2cc(C(c3nnnn3Cc3ccc4c(c3)OCO4)N3CCCC3)c(=O)[nH]c12 (configuration not stated)	n	-51.1	n	n	n
CCN(CC)CC(=O)Nc1sc(C)cc1C(=O)c1ccc(C)cc1	n	n	n	n	n
OC[C@H]1OC([S-])[C@H](O)[C@@H](O)[C@@H]1O.[Au+] (some centres not stated)	x	x	x	n	x
CC1CCN(C(=O)Cn2c(=O)oc3ccccc32)CC1	n	n	n	n	n
CCc1ccc(CN(Cc2ccco2)C(=O)c2ccc(OC)cc2)cc1	n	x	x	n	x
CC1CCN(CCCNC(=O)c2cc3c(s2)-c2ccccc2OC3)CC1	n	-83.2	n	n	n
Cc1ccc(/C=C2\CCOC2=O)cc1	n	n	n	n	n
CCOC1=C2[C@@H](CN(S(=O)(=O)c3ccccc3C)[C@H]2c2ccc(Cl)cc2)[C@H]2C(=O)N(c3ccccc3)C(=O)[C@H]2C1	x	n	x	n	x
O=C(CSc1nc2c(c(=O)[nH]1)CCC2)Nc1cc(C(F)(F)F)ccc1Cl	x	x	x	n	x
O=c1[nH]c2ccc(NCc3ccc(-c4cccc(Cl)c4)o3)cc2[nH]1	n	x	x	n	x
CCCNC(=O)CSc1nc2[nH]ncc2c(=O)[nH]1	n	n	n	n	n
COc1ccc(Cl)cc1NC(=O)NCC1CCN(C(=O)OC(C)(C)C)CC1	n	-72.5	n	n	n
COc1ccc(C(CNC(=O)C(C)Oc2ccc(Br)cc2)N2CCOCC2)cc1 (configuration not stated)	n	-69.4	n	n	n
O=C(NCCN1CCN(C(=O)c2ccc(Br)cc2)CC1)c1ccc(Br)cc1	n	-98.1	n	n	n
CCOC(=O)C1CCN(C(=O)c2c(C)nn(-c3ccc(F)cc3)c2-n2cccc2)CC1	n	x	x	n	x
CCC(C(=O)N1CCN(c2cccc(Cl)c2)CC1)c1ccccc1 (configuration not stated)	n	-59	n	n	n
COc1ccccc1-c1cc(C(=O)Nc2sc3c(c2C#N)CCC(C)C3)c2ccccc2n1 (configuration not stated)	n	-63.0	n	n	n
Cc1cn([C@H]2C[C@H](O)[C@@H](CNCC3=Cc4cc(O)ccc4OC3)O2)c(=O)[nH]c1=O	n	u	n	39	x
O=C1CC(c2ccccc2)=NN1c1nc(-c2ccccc2)cs1	n	n	u	47	n
Oc1ccc(C[C@H]2CNCCN2CC2(c3ccccc3)CC2)cc1	n	n	n	n	n
CCOC(=O)c1c(-c2ccc(C)o2)csc1NC(=S)NC(=O)N(C)C	n	-55.0	n	n	n
O=c1[nH]c(CN2CCN(Cc3ccccc3)CC2)nc2scc(-c3ccccc3)c12	n	-82	n	n	n
SMILES	mIDH1 inhibitor	DRD3 antagonist	Integrin act MD	DRD3 agonist	B2AR arrestin
CNC(=O)Nc1ccc(S(N)(=O)=O)cc1	n	n	u	n	n
COc1ccc(C(C(=O)NCC2CCCO2)N(C(=O)Cn2nnc3ccccc32)c2ccccc2C(C)=O)cc1OC (configuration not stated)	n	n	n	n	n
CC(C)c1ccc(-c2csc3ncnc(N4CCN(C)CC4)c23)cc1	n	-72	u	n	n
C=CCN(c1ccccc1OC)S(=O)(=O)c1cccc(C(=O)OCC(=O)c2c[nH]c3ccccc23)c1	n	n	n	n	n
O=C(C[C@H]1C/C=C\C[C@H](NC(=O)OCC2c3ccccc3-c3ccccc32)C(=O)OC[C@H](Cc2ccccc2)NC1=O)N[C@H](CO)Cc1ccccc1	n	-51	n	n	n
O=C(CN1CCC(N2CCCCC2)CC1)N1CCCc2ccccc21	n	-76.1	n	n	n
C#CCOCCOCCOCCNc1nc(N2CCN(C(=O)Cn3cc(CCO)nn3)CC2)nc(N2CCN(C(=O)[C@H](Cc3ccc(O)cc3)n3cc(CCO)nn3)CC2)n1	n	u	n	47	x
Cn1c2ccc(F)cc2c2nnc(SCC(=O)Nc3cccc(O)c3)nc21	n	n	n	34	n
Cc1ccc(NC(=O)c2sc3nc(-c4cccs4)ccc3c2N)cc1F	n	x	x	n	x
